According to PubChem BioAssay AID2094 (Broad Institute, 2009):
Among all 300,000 compounds or so, about 1,200 (0.4%) were called active. The sample holds actives, similar compounds and a random draw of the others, so the mix is not that of the screen. Cut-off read from the data, not from the text of the source: active = activity change below about -75% (passing the limit was not always enough); inconclusive = no clear call, values can overlap the other calls.

assay: Vibrio harveyi AI-2 quorum sensing modulators, primary screen, JMH597 strain, luminescence/OD600 ratio (AID 2094); settings: Vibrio harveyi JMH597 AI-2 luminescence/OD600 ratio, 9 h; at 7.5 µM; active compounds read low; 0 = neutral-control median; strain lacks LuxN and CqsS sensors;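 note: luminescence divided by OD600 gain over 9 h not by final OD600 alone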

| SMILES | activity change |
| --- | --- |
| COc1ccc(/C(N)=N/OC(=O)CCCc2ccccc2)cc1 | 749% (inactive) |
| CCOC(=O)c1cn(Cc2cccc(C)c2)nn1 | 13.8% (inactive) |
| CN(Cc1cnccn1)C(=O)c1cc(COc2cccc(C(F)(F)F)c2)on1 | -92.5% (active) |
| Cc1ccsc1C(=O)OCC(=O)c1cc(C)n(CC2CCCO2)c1C (centres undefined) | 22.3% (inactive) |
| CC(C)(C)c1cc(C(=O)N/N=C/c2ccc([N+](=O)[O-])s2)n[nH]1 | 16.7% (inactive) |
| Oc1c(Br)cc(/C=N/NC(=S)NCC2CCCO2)cc1Br (centres undefined) | 46.7% (inactive) |
| CC(=O)Oc1ccc2c(=O)oc(-c3ccc([N+](=O)[O-])cc3)nc2c1 | 9.78% (inactive) |
| CCc1nnc(NS(=O)(=O)c2ccc(NC(=O)c3cccc(OC(F)(F)C(F)F)c3)cc2)s1 | 24.2% (inactive) |
| Cc1ccc(NC(=O)C2CC2c2ccccc2)cc1 (centres undefined) | -86.2% (active) |
| COc1cccc(NC(=O)c2ccc(S(=O)(=O)N(C)C)cc2)c1 | 14.9% (inactive) |
| CCN(CC(=O)NCc1cccs1)C(=O)c1cccc(S(=O)(=O)Nc2ccccc2OC)c1 | 5.29% (inactive) |
| O=C(COc1ncnc2c(Cl)cc(Cl)cc12)N1CCN(S(=O)(=O)c2ccccc2)CC1 | 8.92% (inactive) |
| COc1ccc(Oc2c(Cl)cnn(-c3ccccc3)c2=O)cc1 | 8.72% (inactive) |
| O=C(/C=C/c1ccco1)Nc1ccc(Oc2ccccc2)cc1 | -83.2% (active) |
| O=S(=O)(Nc1ccccn1)c1cccc(S(=O)(=O)c2ccc(Cl)cc2)c1 | 3.88% (inactive) |
| COc1cccc(CNC(=O)CCCC(=O)Nc2cccc([N+](=O)[O-])c2)c1 | 33.3% (inactive) |
| COC(=O)CSc1snnc1-c1ccc(Cl)c(Cl)c1 | 9.65% (inactive) |

| SMILES | activity change |
| --- | --- |
| O=C(Cc1ccc([N+](=O)[O-])cc1)Nc1ccc(C(=O)N2CCOCC2)cc1 | 31% (inactive) |
| O=C(COC(=O)C1CCCCC1)Nc1ccc([N+](=O)[O-])cc1 | -83.6% (active) |
| Cc1ccccc1C(=O)NC(=S)Nc1ccc(N2CCN(C(=O)c3ccccc3)CC2)cc1 | 13.3% (inactive) |
| Cc1ccc(OCc2cc(C(=O)N(C)CCn3ccnc3C)no2)cc1C | 14.9% (inactive) |
| O=C(CC1SCCNC1=O)Nc1ccc(Cl)c(Cl)c1 (centres undefined) | -87.7% (active) |
| CC1COc2ccccc2N1C(=O)c1ccc(F)cc1 (centres undefined) | 25.4% (inactive) |
| Cc1csc(OCC(=O)Nc2ccc(C)c(C)c2)n1 | 15.5% (inactive) |
| O=C(Cc1ccc2c(c1)CCCC2)Nc1ccccc1Cl | -3.68% (inactive) |
| O=C1CCCc2nn(-c3ccccc3)nc21 | 8.67% (inactive) |
| S=C(NCc1ccc(Cl)cc1)NC1CCCCC1 | -86.1% (active) |
| CCCOCC(O)CC(CC)C(=O)NNC(=S)Nc1ccccc1 (centres undefined) | 0.623% (inactive) |
| C=CCO/N=C/C1=C(O)C(C(=O)OC)C(C)(C)CC1=O (centres undefined) | 9.19% (inactive) |
| Cc1cc(C)nc(N/N=C/c2ccc([N+](=O)[O-])o2)n1 | -83.7% (active) |
| O=C(OCc1cn(-c2ccc(Cl)c(Cl)c2)nn1)c1ccccc1Cl | -28.4% (inactive) |
| O=C(CC1SC(=Nc2ccccc2)N(Cc2ccccn2)C1=O)Nc1cccc(Cl)c1 (centres undefined) | 3.68% (inactive) |
| O=C(Cc1cccs1)Nc1ccc([N+](=O)[O-])cc1 | 10.5% (inactive) |
| O=S(=O)(Nc1ccccn1)c1ccc(Oc2ccccc2)cc1 | 21.1% (inactive) |
